The text below walks through data of PubChem BioAssay AID1041 (National Center for Advancing Translational Sciences (NCATS), 2008).

This assay can be described thus: p16 Derepression/Induction Secondary Assay for qHTS Assay for Epigenetic Modulators. The settings on record: H358 cells, p16 mRNA RT-qPCR, 72 h; active compounds read high. From the text:
NIH Molecular Libraries Screening Centers Network [MLSCN] NIH Chemical Genomics Center [NCGC] MLSCN Grant: 1 X01 MH079860-01 Assay Provider: Elisabeth D. Martinez, University of Texas SW Medical Center NCGC Assay Overview: This secondary assay characterizes selected actives identified in the qHTS of the Locus Derepression (LDR) assay (PubChem AID 597). The LDR assay detects the derepression of a GFP reporter that is stably integrated in a region of the genome of murine c127i mammary cells that is presumably silenced. Compounds that cause derepression of the locus to express GFP are identified by enumerating GFP positive cells using a laser-scanning microplate cytometer. Selected LDR actives were assayed for the induction of p16 gene expression, a gene silenced by dense methylation of its promoter. […]
NCGC Assay Protocol Summary Exponentially growing H358 non-small cell lung cancer cells were treated daily with fresh media containing the indicated concentrations of compounds for 72 hr. Cellular RNA was extracted, quantified, DNAse treated and reverse transcribed. The resulting cDNA was amplified in TaqMan real time quantitative PCR assays (Applied Biosystems) containing validated primers specific for p16 (Hs00233365_m1). […] Gene expression was measured by fold-induction over control DMSO-treated samples (36-37 average cycle time). […]
On the technique in general: In qHTS, concentration-response curves come from the screen itself.

Each structure is given as a SMILES string. Calls of active or inactive are those of the source.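 Rule for the calls: active = compound lifting p16 RNA above DMSO-treated cells by a clear fold change, a shift of a few PCR cycles; inactive = the rest, including any drop in level.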

With `CN1CSC(=S)N(C)C1`, the fold change was 1 (inactive).
